In article PMC7862700, “An all-to-all approach to the identification of sequence-specific readers for epigenetic DNA modifications on cytosine”:

What was measured:
Assay in all cases: DAPPL (digital affinity profiling via proximity ligation, sequencing); 10 mM Tris-HCl pH 7.5, 50 mM NaCl, 1 mM DTT, 4% glycerol, room temperature, 30 min; GST-TFs on glutathione beads, 16-mer random dsDNA library, 0.1% formaldehyde crosslink after washing; high values mean tight binding
Conditions in all cases: protein: recombinant; tags: N-terminal GST; dsDNA, one strand shown
FLI1 = molecular target: T1, FLI1 (Homo sapiens, UniProt Q01543 1-452)
T1 sequence: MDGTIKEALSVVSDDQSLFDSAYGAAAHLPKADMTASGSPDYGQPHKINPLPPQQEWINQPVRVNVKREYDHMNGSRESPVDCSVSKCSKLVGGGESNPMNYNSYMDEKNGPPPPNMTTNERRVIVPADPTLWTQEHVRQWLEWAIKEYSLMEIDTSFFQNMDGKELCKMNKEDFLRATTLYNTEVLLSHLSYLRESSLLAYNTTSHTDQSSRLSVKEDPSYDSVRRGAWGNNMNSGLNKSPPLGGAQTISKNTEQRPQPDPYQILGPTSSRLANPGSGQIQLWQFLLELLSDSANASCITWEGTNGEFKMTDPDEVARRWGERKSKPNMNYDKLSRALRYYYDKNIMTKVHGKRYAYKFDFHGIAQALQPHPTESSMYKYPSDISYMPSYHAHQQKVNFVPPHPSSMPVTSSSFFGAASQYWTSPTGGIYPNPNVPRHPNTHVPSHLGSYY
Procedure, shortened: (§1)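 Sequencing on an Illumina NextSeq500 followed washing, crosslinking with 0.1% formaldehyde, proximity ligation (BsaI/T4 ligase, 1 h, 37 °C) and PCR amplification of pools that had been incubated for 30 min at room temperature with 200 nmole of a random double-stranded 16-mer DNA library in Tris/NaCl/DTT/glycerol buffer. Each pool held DNA-barcoded human transcription factors, expressed in yeast as GST fusions and captured on glutathione beads, plus a tag-only sample. Binding signal is a hexamer's read frequency for a factor divided by its frequency in the tag-only sample.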

ELK1 = molecular target: T2, ELK1 (Homo sapiens, UniProt P19419 1-428)
T2 sequence: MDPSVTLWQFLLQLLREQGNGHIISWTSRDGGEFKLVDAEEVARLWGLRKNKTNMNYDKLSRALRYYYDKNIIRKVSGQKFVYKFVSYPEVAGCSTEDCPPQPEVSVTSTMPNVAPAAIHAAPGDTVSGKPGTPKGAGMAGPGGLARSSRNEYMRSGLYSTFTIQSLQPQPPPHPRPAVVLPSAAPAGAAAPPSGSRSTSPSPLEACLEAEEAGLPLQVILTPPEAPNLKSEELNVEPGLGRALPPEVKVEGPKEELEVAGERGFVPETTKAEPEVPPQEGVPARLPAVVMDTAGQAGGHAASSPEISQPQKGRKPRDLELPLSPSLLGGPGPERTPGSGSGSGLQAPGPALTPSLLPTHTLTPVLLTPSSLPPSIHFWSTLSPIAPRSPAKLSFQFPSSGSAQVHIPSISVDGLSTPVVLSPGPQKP
Procedure, shortened: as §1

GABPA = molecular target: T3, GABPA (Homo sapiens, UniProt Q06546 1-454)
T3 sequence: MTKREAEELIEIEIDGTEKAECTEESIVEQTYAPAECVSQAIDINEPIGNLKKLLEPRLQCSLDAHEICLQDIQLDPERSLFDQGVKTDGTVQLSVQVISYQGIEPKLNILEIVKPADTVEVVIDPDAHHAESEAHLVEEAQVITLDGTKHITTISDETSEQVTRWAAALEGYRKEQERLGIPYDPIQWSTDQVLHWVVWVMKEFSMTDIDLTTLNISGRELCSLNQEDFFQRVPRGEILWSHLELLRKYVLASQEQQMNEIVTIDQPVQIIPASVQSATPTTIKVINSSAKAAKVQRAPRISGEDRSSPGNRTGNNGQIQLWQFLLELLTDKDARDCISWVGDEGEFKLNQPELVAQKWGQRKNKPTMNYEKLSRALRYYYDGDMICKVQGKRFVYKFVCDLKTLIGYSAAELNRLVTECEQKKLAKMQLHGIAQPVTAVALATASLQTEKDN
Procedure, shortened: as §1

ERG = molecular target: T4, ERG (Homo sapiens, UniProt P11308 1-479)
T4 sequence: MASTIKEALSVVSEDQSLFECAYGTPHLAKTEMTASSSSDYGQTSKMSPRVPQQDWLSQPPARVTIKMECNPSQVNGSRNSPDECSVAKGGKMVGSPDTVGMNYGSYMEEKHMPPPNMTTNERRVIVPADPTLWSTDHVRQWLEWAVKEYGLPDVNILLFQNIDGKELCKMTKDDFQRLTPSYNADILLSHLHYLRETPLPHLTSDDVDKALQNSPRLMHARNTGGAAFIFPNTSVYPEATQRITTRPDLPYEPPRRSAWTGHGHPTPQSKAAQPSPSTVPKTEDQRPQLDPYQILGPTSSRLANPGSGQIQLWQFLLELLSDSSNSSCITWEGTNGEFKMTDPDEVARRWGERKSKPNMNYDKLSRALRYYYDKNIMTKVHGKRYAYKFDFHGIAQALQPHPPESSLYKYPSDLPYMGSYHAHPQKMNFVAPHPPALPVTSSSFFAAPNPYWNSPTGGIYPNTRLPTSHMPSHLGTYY
Procedure, shortened: as §1

ELF1 = ELF1 (Homo sapiens, UniProt P32519 1-619)
Sequence of ELF1 (P32519 whole entry): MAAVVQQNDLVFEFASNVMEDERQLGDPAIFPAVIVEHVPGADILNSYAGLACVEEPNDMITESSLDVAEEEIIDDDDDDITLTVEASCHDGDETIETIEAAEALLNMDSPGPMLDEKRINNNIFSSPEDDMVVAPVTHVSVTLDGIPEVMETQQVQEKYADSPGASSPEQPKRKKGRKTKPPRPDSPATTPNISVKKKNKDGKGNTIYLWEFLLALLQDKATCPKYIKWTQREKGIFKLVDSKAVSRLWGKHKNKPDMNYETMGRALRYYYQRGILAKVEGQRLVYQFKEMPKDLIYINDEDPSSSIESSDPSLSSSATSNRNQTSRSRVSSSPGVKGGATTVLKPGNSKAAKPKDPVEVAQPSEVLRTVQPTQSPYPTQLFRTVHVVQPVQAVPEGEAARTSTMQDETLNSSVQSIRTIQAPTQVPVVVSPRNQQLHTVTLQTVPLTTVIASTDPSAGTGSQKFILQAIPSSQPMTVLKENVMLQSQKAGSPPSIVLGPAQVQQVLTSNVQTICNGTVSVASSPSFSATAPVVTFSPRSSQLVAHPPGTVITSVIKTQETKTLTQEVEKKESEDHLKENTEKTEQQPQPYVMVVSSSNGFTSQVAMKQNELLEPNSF
Procedure, shortened: as §1

EHF = molecular target: T5, EHF (Homo sapiens, UniProt Q9NZC4 1-300)
T5 sequence: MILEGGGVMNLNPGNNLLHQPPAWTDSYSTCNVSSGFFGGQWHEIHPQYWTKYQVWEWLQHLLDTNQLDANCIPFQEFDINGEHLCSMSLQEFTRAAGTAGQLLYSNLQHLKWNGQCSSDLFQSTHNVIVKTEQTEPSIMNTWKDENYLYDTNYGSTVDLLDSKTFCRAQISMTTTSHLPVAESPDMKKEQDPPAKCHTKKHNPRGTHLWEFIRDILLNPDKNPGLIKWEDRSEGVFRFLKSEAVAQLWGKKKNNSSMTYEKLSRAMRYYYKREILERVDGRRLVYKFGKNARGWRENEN
Procedure, shortened: as §1

SPI1 = SPI1 (Homo sapiens, UniProt P17947 1-270)
Procedure, shortened: as §1

SPIB = SPIB (Homo sapiens, UniProt Q01892 1-262)
Sequence of SPIB (Q01892 whole entry): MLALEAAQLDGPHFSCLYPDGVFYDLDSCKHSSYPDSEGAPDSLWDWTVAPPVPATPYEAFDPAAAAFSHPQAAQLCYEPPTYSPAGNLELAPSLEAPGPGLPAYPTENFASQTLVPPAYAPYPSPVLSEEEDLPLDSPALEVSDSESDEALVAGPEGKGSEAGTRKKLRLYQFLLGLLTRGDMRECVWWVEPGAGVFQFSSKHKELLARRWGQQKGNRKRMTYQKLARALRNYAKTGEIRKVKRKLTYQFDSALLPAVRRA
Procedure, shortened: as §1

ELK3 = molecular target: T6, ELK3 (Homo sapiens, UniProt P41970 1-407)
T6 sequence: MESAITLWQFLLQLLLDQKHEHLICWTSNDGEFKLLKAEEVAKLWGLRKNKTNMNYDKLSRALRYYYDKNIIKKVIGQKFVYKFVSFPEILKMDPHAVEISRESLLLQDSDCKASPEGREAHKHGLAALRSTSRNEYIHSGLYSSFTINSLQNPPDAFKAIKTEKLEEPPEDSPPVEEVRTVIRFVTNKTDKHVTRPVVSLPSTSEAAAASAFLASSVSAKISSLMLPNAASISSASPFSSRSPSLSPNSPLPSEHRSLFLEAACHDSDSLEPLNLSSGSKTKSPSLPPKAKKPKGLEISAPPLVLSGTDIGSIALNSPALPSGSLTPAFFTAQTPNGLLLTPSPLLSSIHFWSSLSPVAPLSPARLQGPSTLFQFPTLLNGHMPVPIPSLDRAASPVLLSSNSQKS
Procedure, shortened: as §1

Sequence	binding signal (FLI1)	binding signal (ELK1)	binding signal (GABPA)	binding signal (ERG)	binding signal (ELF1)	binding signal (EHF)	binding signal (SPI1)	binding signal (SPIB)	binding signal (ELK3)
TGGCAA	1.23 fold enrichment (6-mer frequency, TF over GST control)	1.21 fold enrichment (6-mer frequency, TF over GST control)	1.22 fold enrichment (6-mer frequency, TF over GST control)	1.15 fold enrichment (6-mer frequency, TF over GST control)	1.2 fold enrichment (6-mer frequency, TF over GST control)	1.16 fold enrichment (6-mer frequency, TF over GST control)	1.2 fold enrichment (6-mer frequency, TF over GST control)	1.32 fold enrichment (6-mer frequency, TF over GST control)	1.11 fold enrichment (6-mer frequency, TF over GST control)
GGGCTC	1.21 fold enrichment (6-mer frequency, TF over GST control)	1.24 fold enrichment (6-mer frequency, TF over GST control)	1.32 fold enrichment (6-mer frequency, TF over GST control)	1.17 fold enrichment (6-mer frequency, TF over GST control)	1.2 fold enrichment (6-mer frequency, TF over GST control)	1.03 fold enrichment (6-mer frequency, TF over GST control)	1.11 fold enrichment (6-mer frequency, TF over GST control)	1.26 fold enrichment (6-mer frequency, TF over GST control)	1.22 fold enrichment (6-mer frequency, TF over GST control)
CAAATG	1.11 fold enrichment (6-mer frequency, TF over GST control)	1.16 fold enrichment (6-mer frequency, TF over GST control)	1.08 fold enrichment (6-mer frequency, TF over GST control)	1.16 fold enrichment (6-mer frequency, TF over GST control)	1.22 fold enrichment (6-mer frequency, TF over GST control)	1.1 fold enrichment (6-mer frequency, TF over GST control)	1.25 fold enrichment (6-mer frequency, TF over GST control)	1.13 fold enrichment (6-mer frequency, TF over GST control)	1.09 fold enrichment (6-mer frequency, TF over GST control)
ATACGG	1.19 fold enrichment (6-mer frequency, TF over GST control)	1.16 fold enrichment (6-mer frequency, TF over GST control)	1.17 fold enrichment (6-mer frequency, TF over GST control)	1.23 fold enrichment (6-mer frequency, TF over GST control)	1.19 fold enrichment (6-mer frequency, TF over GST control)	1.2 fold enrichment (6-mer frequency, TF over GST control)	1.31 fold enrichment (6-mer frequency, TF over GST control)	1.23 fold enrichment (6-mer frequency, TF over GST control)	1.23 fold enrichment (6-mer frequency, TF over GST control)
GTTTCA	1.34 fold enrichment (6-mer frequency, TF over GST control)	1.27 fold enrichment (6-mer frequency, TF over GST control)	1.35 fold enrichment (6-mer frequency, TF over GST control)	1.3 fold enrichment (6-mer frequency, TF over GST control)	1.4 fold enrichment (6-mer frequency, TF over GST control)	1.3 fold enrichment (6-mer frequency, TF over GST control)	1.32 fold enrichment (6-mer frequency, TF over GST control)	1.24 fold enrichment (6-mer frequency, TF over GST control)	1.44 fold enrichment (6-mer frequency, TF over GST control)
CGTCCC	1.3 fold enrichment (6-mer frequency, TF over GST control)	1.39 fold enrichment (6-mer frequency, TF over GST control)	1.42 fold enrichment (6-mer frequency, TF over GST control)	1.37 fold enrichment (6-mer frequency, TF over GST control)	1.36 fold enrichment (6-mer frequency, TF over GST control)	1.44 fold enrichment (6-mer frequency, TF over GST control)	1.23 fold enrichment (6-mer frequency, TF over GST control)	1.31 fold enrichment (6-mer frequency, TF over GST control)	1.57 fold enrichment (6-mer frequency, TF over GST control)
CACAAC	1.24 fold enrichment (6-mer frequency, TF over GST control)	1.24 fold enrichment (6-mer frequency, TF over GST control)	1.3 fold enrichment (6-mer frequency, TF over GST control)	1.25 fold enrichment (6-mer frequency, TF over GST control)	1.28 fold enrichment (6-mer frequency, TF over GST control)	1.21 fold enrichment (6-mer frequency, TF over GST control)	1.21 fold enrichment (6-mer frequency, TF over GST control)	1.23 fold enrichment (6-mer frequency, TF over GST control)	1.22 fold enrichment (6-mer frequency, TF over GST control)
CTCAAA	1.2 fold enrichment (6-mer frequency, TF over GST control)	1.14 fold enrichment (6-mer frequency, TF over GST control)	1.16 fold enrichment (6-mer frequency, TF over GST control)	1.13 fold enrichment (6-mer frequency, TF over GST control)	1.25 fold enrichment (6-mer frequency, TF over GST control)	1.11 fold enrichment (6-mer frequency, TF over GST control)	1.29 fold enrichment (6-mer frequency, TF over GST control)	1.23 fold enrichment (6-mer frequency, TF over GST control)	1.15 fold enrichment (6-mer frequency, TF over GST control)
